From PubChem
Compounds with a hit are over-represented: about 2.4% of the library has one in this group of screens.
D2 ag-1 – agonists of human D2 dopamine receptor. P14416. HEK293 T-REx D2 cells, calcium flux agonist mode. activation, % at 2 µM. actives 0.53% (n = 340,000). AID 485358;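 active = activation over 3 SD above normal in the single-dose calcium agonist read, cut at about 30% in these data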; note: 0% is about no effect
Target sequence (P14416 whole entry, looked up): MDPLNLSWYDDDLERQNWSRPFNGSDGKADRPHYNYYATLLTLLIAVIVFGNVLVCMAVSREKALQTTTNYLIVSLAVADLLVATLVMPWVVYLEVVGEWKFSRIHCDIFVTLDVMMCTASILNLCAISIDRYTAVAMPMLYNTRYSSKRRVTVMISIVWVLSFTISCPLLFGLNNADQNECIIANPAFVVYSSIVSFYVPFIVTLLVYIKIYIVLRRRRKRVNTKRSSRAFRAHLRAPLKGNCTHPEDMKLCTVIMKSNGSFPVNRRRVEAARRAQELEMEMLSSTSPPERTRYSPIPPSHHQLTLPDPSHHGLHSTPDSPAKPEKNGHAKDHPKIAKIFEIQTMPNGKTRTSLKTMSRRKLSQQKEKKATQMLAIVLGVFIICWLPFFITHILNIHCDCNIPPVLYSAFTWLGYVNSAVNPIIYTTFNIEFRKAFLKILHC
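HEK293 Trex D2 cells, tetracycline-induced, o/n 30 C 5% CO2; no-wash Ca dye, RT 30–90 min; 10-cycle baseline, 23 nl cpd added, kinetic Ca read 180 s; agonist hits = positive Ca response.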
D2 PAM-1 – potentiates the human D2 dopamine receptor allosterically | P14416 | DiscoveRx D2 beta-arrestin cells, luminescence, 90 min; 100% = 57 uM dopamine signal | potentiation, % (test concentration not listed) | actives 0.23% (n = 360,000) | AID 624464; in the data active = potentiation above about 50%; inconclusive = mostly about 30% to 49%
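PathHunter beta-arrestin assay in DiscoveRx D2 cells. Compounds were added with an EC20 of dopamine (50 nM final) for 90 min at 37 deg C. Luminescence was read 1 h after detection reagent, with 57 uM dopamine as the EC100 control.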
D2 ag-2 – human D2 receptor agonism in beta-arrestin assay; P14416; DiscoveRx PathHunter D2 beta-arrestin, luminescence, 90 min; 100% = 57 uM dopamine signal; activation, % (test concentration not listed); actives 0.084% (n = 360,000); AID 624465; in the data active = activation above about 40%; inconclusive = between about 15% and that limit
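Agonist mode: compounds alone added to overnight-plated D2 PathHunter cells for 90 min at 37 C, with 57 uM final dopamine (EC100) defining full response. Beta-arrestin recruitment detected by chemiluminescent reagent, read after 1 h at ambient temperature.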
D2 PAM-2 – D2 dopamine receptor (human) potentiation; actives 0.34% (n = 340,000); potentiation, % at 10 µM; HEK293 T-REx D2, calcium flux, EC20 dopamine potentiation; P14416; AID 485347;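 active = potentiation over 3 SD above the plate norm, cut at about 30% in these data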; note: 0% is about no effect
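Tetracycline-induced Hek293 Trex D2 cells, force-coupled to calcium, loaded with no-wash calcium dye. Compound added with 180 s kinetic read for agonism, then EC20 dopamine and a further 180 s read for potentiation.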
D2 antag – antagonizes the human D2 dopamine receptor; P14416; HEK293 TREx D2 cells, calcium flux, dopamine EC80; inhibition, % at 10 µM; actives 2% (n = 340,000); in the data active = inhibition above about 30%; inactive = below that, where a call was filed; note: 0% is about no effect
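HEK293 T-REx D2 cells, tet-induced, calcium dye no-wash. Cpd pintool add, 180 s kinetic, then EC80 DA, 180 s kinetic. Ca flux read.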
Active calls of the source: *; ? = inconclusive; nt = no result shown.

SMILES | D2 ag-1 | D2 PAM-1 | D2 ag-2 | D2 PAM-2 | D2 antag
C[C@H](NC(=O)OCc1ccccc1)c1nnc([C@H](Cc2ccccc2)NC(=O)OC(C)(C)C)o1 | 0.9 | -4.7 | 0.2 | 8.1 | 30.9*
COc1ccccc1N1CCN(Cc2ccc(O)c3ncccc23)CC1 | -0.4 | -28.3 | -9.9 | 15.9 | -25.7
C=CC[C@@H]1C=C[C@H](O/N=C/[C@@H](NS(=O)(=O)c2ccc(C)cc2)[C@H](C)/C=C/CC(=O)OC)[C@@H](CO)O1 | -1.1 | nt | nt | 3.0 | 31.0*
Cc1c(NC2=C(Cl)C(=O)N(c3ccccc3)C2=O)c(=O)n(-c2ccccc2)n1C | 1.1 | -10.3 | -2.4 | 1.0 | 37.8*
O=C(O)c1ccc2nc(-c3cc4cccc(O)c4oc3=O)[nH]c2c1 | -0.1 | nt | nt | 3.7 | nt
COc1cc(-c2cc3n(C)c(C)c(CCC(=O)NC4CCCCC4)c(=O)n3n2)cc(OC)c1OC | 0.1 | nt | nt | 5.3 | nt
COc1ccc(C(CNC(=O)c2cccc(S(=O)(=O)N3CCCC(C)C3)c2)N(C)C)cc1 (stereo not given) | -0.2 | -6.0 | 0.9 | -33.8 | 76.4*
CCC1=C(c2ccc(C)cc2)S(=O)(=O)N=C1N1CCC(C(=O)NCCc2ccc(Cl)cc2)CC1 | 0.1 | nt | nt | -5.4 | nt
COC(=O)c1ccc(NC(=O)C2CC(=O)OC2c2ccccc2)cc1 (stereo not given) | 0.0 | -5.6 | -5.3 | -15.3 | 35.3*
C=CCc1cccc2cc(C(=O)NCCc3c(C)[nH]c4c(C)cccc34)c(=O)oc12 | 0.4 | nt | nt | -4.2 | nt
C=CCc1cc(Cl)ccc1OCCNCCCOC | 1.4 | -15.6 | -1.3 | -33.5 | 37.1*
COc1cc(/C=C2\SC(=S)N(C(C(=O)O)c3ccccc3)C2=O)ccc1O (stereo not given) | 32.5* | -20.3 | -9.8 | 0.5 | 1.3
COc1cc(/C=C2\SC(c3ccc(C)cc3)=NC2=O)ccc1O | 3.6 | -16.7 | -3.5 | -4.4 | 32.1*
Cc1onc(-c2ccccc2)c1C(=O)Nc1nnc(COc2ccc(Cl)cc2)s1 | 1.2 | ? | 0.4 | nt | 38.9*
CC1CCC(=O)N(CCSc2ccccc2)CC1 (stereo not given) | 0.1 | -17.4 | -0.4 | -4.2 | 33.3*
CCN(C1CCCCC1)S(=O)(=O)c1ccc(S(=O)(=O)NCCc2ccncc2)cc1 | -1.8 | -6.2 | 0.3 | 0.5 | 32.2*
O=C(O)c1cc(N/N=C/c2cccs2)ccc1Cl | 0.3 | nt | nt | -0.7 | 6.1
Cc1ccc(CNc2ccc3c(c2)ncn3C(C)C)cc1 | 37.1* | -10.6 | -1.8 | -0.6 | -3.2
CN(C)CCN1C(=O)C(=O)/C(=C(/O)c2ccc(OCc3ccccc3)cc2)C1c1ccncc1 (stereo not given) | 0.9 | -0.7 | 0.1 | 2.8 | 42.0*
CCOC(=O)c1c(NC(=O)CC(C)C)sc(C(C)=O)c1C | 1.1 | 7.3 | -2.4 | 36.8* | 6.6
Cc1sc2ncnc(N3CCN(CCOc4ccc(Cl)cc4)CC3)c2c1C | -1.4 | -4.1 | 1.8 | -11.6 | 35.5*
COc1ccc(C2CC(c3ccccc3)n3nnnc3N2)cc1 (stereo not given) | 1.0 | -6.0 | -1.7 | 3.7 | -2.1
Clc1ccc(CN2C3=NCCCN3c3ccccc32)cc1 | 1.1 | -6.2 | -9.6 | 6.1 | 3.3
COC(=O)c1ccc(NC(=O)CC2C(=O)N(c3ccccc3)C(=O)N2C2CCCC2)cc1 (stereo not given) | nt | nt | nt | -5.8 | nt
Cc1cccc(NC(=O)CN2C(=O)C3(SCC(=O)N3c3ccccc3)c3ccccc32)c1 (stereo not given) | 0.6 | nt | nt | 3.6 | nt
Cc1cc(C)c(NC(=O)CSCc2c(C)noc2C)c(C)c1 | 0.3 | -11.6 | -3.2 | 6.5 | 49.1*
CN(c1ccc(F)cc1)S(=O)(=O)c1ccc(Cl)c(C(=O)NCC2CCCO2)c1 (stereo not given) | -0.2 | -2.0 | -3.3 | 31.6* | 5.8
CCCCCCCC(=O)N/N=C(\C)c1ccc(N)cc1 | 0.0 | nt | nt | 4.8 | 12.0
COc1ccccc1CCNS(=O)(=O)c1c(C)n(C)c(=O)n(C)c1=O | 0.0 | -7.5 | -5.8 | 32.5* | 3.1
